Data taken from PubChem BioAssay AID1224917.
The source made the active and inactive calls. The rule behind the calls is not given here.

Target: Proto-oncogene tyrosine-protein kinase Src (Homo sapiens) (UniProt P12931)
Test: SRC kinase inhibition relative to ABL, profiling panel, biochemical, recombinant kinase panel (AID 1224917)
Conditions: 33P substrate incorporation, hits give high values

Sequence of Proto-oncogene tyrosine-protein kinase Src (Homo sapiens) (P12931 whole entry, looked up): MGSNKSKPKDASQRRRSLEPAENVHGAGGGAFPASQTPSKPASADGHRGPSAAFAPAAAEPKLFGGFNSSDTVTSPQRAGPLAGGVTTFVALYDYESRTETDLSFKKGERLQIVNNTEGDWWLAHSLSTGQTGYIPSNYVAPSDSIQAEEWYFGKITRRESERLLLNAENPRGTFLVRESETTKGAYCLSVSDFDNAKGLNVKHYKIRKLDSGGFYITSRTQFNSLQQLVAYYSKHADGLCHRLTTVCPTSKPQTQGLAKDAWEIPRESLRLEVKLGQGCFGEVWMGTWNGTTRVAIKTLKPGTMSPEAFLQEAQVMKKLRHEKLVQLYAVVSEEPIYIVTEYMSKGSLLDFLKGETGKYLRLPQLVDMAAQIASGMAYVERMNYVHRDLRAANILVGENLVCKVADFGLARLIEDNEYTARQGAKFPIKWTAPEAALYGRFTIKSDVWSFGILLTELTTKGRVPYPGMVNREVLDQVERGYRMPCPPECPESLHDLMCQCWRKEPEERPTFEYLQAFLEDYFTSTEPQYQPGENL

With `COc1cc(-c2nn(CCN3CCC(N(C)C)CC3)c3ncnc(N)c23)ccc1NC(=O)OC(C)(C)C` as the compound, how does the selectivity fold (ABL/SRC IC50) read?
The selectivity fold (ABL/SRC IC50) was > 950 (active).
